# Assay results: PubChem BioAssay AID1851 (National Center for Advancing Translational Sciences (NCATS), 2009)
# About 4,000 (25%) of roughly 16,000 compounds were called active. Another 26% or so got no clear call; they are omitted. The call rests on the fitted dose curve; in most records, active means well fitted curve in the direction sought with a large enough effect; inconclusive means small, poorly fitted or top-dose-only effect, or effect the other way; inactive means no such curve, though single readings can be large or run the other way. Only a sample is shown.
# Target: Cytochrome P450 2C9 (Homo sapiens) (UniProt P11712)
# Assay: Cytochrome panel assay with activity outcomes
# Settings: recombinant CYP, pro-luciferin dealkylation, luminescence, p450-cyp2c9; series mostly up to 57.1 µM; activity, negative = inhibition: at the top concentration
# On the % scale 0 is the no-effect control and ±100 the full control effect.
# Cytochrome P450 2C9 (Homo sapiens), sequence (P11712 whole entry, looked up): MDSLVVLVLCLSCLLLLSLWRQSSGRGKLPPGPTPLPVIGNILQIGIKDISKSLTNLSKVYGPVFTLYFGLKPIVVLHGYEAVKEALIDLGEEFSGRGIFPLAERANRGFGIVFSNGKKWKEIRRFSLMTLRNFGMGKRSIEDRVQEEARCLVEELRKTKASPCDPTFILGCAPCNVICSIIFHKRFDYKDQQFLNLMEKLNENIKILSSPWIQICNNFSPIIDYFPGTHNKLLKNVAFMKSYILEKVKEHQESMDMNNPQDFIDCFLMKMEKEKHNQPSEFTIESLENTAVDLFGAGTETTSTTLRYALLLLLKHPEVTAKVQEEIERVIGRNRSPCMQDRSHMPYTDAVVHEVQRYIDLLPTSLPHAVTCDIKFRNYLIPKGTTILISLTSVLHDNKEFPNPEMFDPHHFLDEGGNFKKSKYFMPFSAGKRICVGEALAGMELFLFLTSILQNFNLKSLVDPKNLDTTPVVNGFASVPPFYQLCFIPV
SMILES,"activity, negative = inhibition",AC50
C[C@@H]1O[C@H]2C3=C(C(=O)[C@H]4O[C@@H]4[C@H]3O)[C@@H]1[C@@H]1[C@@H](C)OC=C3[C@H](O)[C@H]4O[C@@H]4/C(=N\OCc4ccccc4)[C@]312,-27.9% [at 11.4 µM] (inactive),–
CCNc1ncc2nc(C)c(=O)n(Cc3ccc(F)cc3)c2n1,18.9% (inactive),–
C=CCSc1nc(Oc2ccccc2)c2sccc2n1,–,8.91 µM (active)
O=C(Nc1ccccc1)N1CCCC(c2nc(-c3ccc(F)cc3)no2)C1 (centres undefined),–,14.1 µM (active)
CN(Cc1ccco1)c1cc(-c2ccoc2)ncn1,-1.76% [at 2.29 µM] (inactive),–
NCCNc1ncnc2ccc(Cl)cc12,6.44% [at 11.4 µM] (inactive),–
Cc1cnc(CNc2ncncc2-c2ccccc2Cl)cn1,28.2% [at 2.29 µM] (inactive),–
NCCCCN,14.3% (inactive),–
O=[N+]([O-])c1ccccc1N=Nc1c(O)[nH]c2ccc(S(=O)(=O)O)cc12,-11% [at 11.4 µM] (inactive),–
COCCCNC(=O)c1c(N)n(/N=C/c2ccccn2)c2nc3ccccc3nc12,–,5.62 µM (active)
COc1cccc(CNCc2ccc(SC)cc2)c1OC,-20% (inactive),–
CCOC(=O)c1cnn(-c2cc(Oc3ccccc3)ncn2)c1N,-9.04% (inactive),–
CC(C)=C1C(=O)C(c2ccccc2)=C2CN3C(=O)N(CCc4ccccc4)C(=O)[C@]3(Cc3ccccc3)[C@H]21,–,10 µM (active)
Brc1ccc2ncnc(Nc3cccc4ccccc34)c2c1,–,2.51 µM (active)
COC(=O)/C=C\c1cc(O)ccc1O,–,7.94 µM (active)
COC(=O)C1=C(C)NC(=O)NC1c1ccsc1 (centres undefined),-29.4% (inactive),–
C/C(CC(=O)Nc1cc(C)ccn1)=N\NC(=O)COc1cccc(C)c1,-22% (inactive),–
N[C@H](CCCP(=O)(O)O)C(=O)O,-10.4% (inactive),–
COc1ccc(OC)c(Nc2nc(-c3sc(NC(=O)c4ccccc4)nc3C)cs2)c1,–,3.55 µM (active)
Cc1cc(NC(=O)c2c([N+](=O)[O-])c(C)nn2C)no1,9.1% (inactive),–
CCc1nnc2sc(-c3ccc(NC(=O)c4ccco4)cc3)nn12,-20.6% (inactive),–
CCOC(=O)C1=C(C)C(c2ccccc2OC)NC(=S)N1 (centres undefined),–,15.8 µM (active)
COc1ccc(NC(=O)N2CCCC3(CCN(C(=O)c4cc(C(F)(F)F)cc(C(F)(F)F)c4)CC3)C2)cc1,6.55% (inactive),–
CCCCCCCCC(=O)NCc1cc(OC)c(O)cc1I,-13.8% (inactive),–

SMILES,"activity, negative = inhibition",AC50
CN[C@H]1[C@@H](O[C@@H]2[C@H](O[C@@H]3[C@@H](O)[C@@H](O)[C@@H](N=C(N)N)[C@@H](O)[C@@H]3N=C(N)N)O[C@H](C)[C@@]2(O)C=O)O[C@@H](CO)[C@@H](O)[C@H]1O,3.44% [at 25.6 µM] (inactive),–
CCCc1nc2ccccc2c(C(=O)OCC(=O)Nc2cccc(S(=O)(=O)N3CCOCC3)c2)c1CC,–,14.1 µM (active)
CSc1nc(O)c(Cc2ccccc2)c(=O)[nH]1,-25.9% (inactive),–
Cc1nn(Cc2c(F)c(F)c(F)c(F)c2F)c(C)c1NC(=O)c1c(-c2ccccc2)nn(-c2ccccc2)c1C,–,7.08 µM (active)
CCOC(=O)C(=CNCC(=O)O)C(=O)OCC,-3.32% (inactive),–
COC(=O)c1ccc(NC(=O)N2CCC(O)(c3cccnc3)CC2)cc1,-19.6% (inactive),–
CN(C)C(=O)c1ccc(-c2nc(-n3ccnc3)c3ccccc3n2)cc1,-0.507% [at 2.29 µM] (inactive),–
CCn1nccc1C(=O)Nc1nc2ccccc2n1CCN1CCCCC1,-9.2% (inactive),–
O=C(c1cnccn1)N1CCC2(CC1)CN(Cc1nccs1)C2,18.6% (inactive),–
COc1ccccc1CC(=O)Nc1cc2oc3ccccc3c2cc1OC,–,3.98 µM (active)
COC(=O)C/C=C\[C@@H](C)[C@@H](/C=N\O[C@@H](C)c1cn([C@H](CO)Cc2ccccc2)nn1)NS(=O)(=O)c1ccc(C)cc1,-29.2% [at 11.4 µM] (inactive),–
CCc1cc2c(nc1CC)CCN(CC/C(C)=N/OC[C@@H](O)[C@@H]1O[C@@H]3OC(C)(C)O[C@@H]3[C@H]1O)C2,-13.5% [at 11.4 µM] (inactive),–
CCCNC1CCS(=O)(=O)C1 (centres undefined),-6.49% (inactive),–
O=C1CC2(CCCC2)CC(=O)N1CCCCNC[C@H]1COc2ccccc2O1,-16.7% (inactive),–
O=c1c(-c2ccc(Cl)cc2)nc2cnc(N3CCOCC3)nc2n1C1CC1,–,inactive
COC(=O)N1CCC2(CC1)CN(c1ccc(-c3ccccc3)cc1)C2,-19.7% (inactive),–
CSc1nnnc2ccccc12,14.9% [at 11.4 µM] (inactive),–
COc1cccc(-c2nc(NCCNC(C)=O)c3ccccc3n2)c1,22.4% [at 2.29 µM] (inactive),–
O=C(O)[C@@H]1[C@@H](C(=O)NCc2ccncc2)[C@@H]2C=C[C@@H]1O2,-12.4% [at 11.4 µM] (inactive),–
CCOC(=O)c1cc(CC)sc1NC(=O)C(c1ccccc1)c1ccccc1,–,6.31 µM (active)
COc1ccc(C(=O)N2CCC3(CC2)CN(Cc2ccc(C#N)cc2)C3)cc1,9.43% (inactive),–
O=C(CSc1nnc2c3ccccc3c3ccccc3c2n1)Nc1ccccc1,–,2.51 µM (active)
COc1ccc2[nH]cc(CCNc3ncncc3-c3ccc(C(=O)N(C)C)cc3)c2c1,–,0.398 µM (active)
N[C@H](CCCC(=O)O)C(=O)O,-23.2% (inactive),–

SMILES,"activity, negative = inhibition",AC50
Nc1ncnc2c1ncn2C1CCCC1,-3.04% (inactive),–
COc1ccc(-c2ccc(C(=S)N3CCN(C(C)=O)CC3)o2)cc1,–,3.98 µM (active)
O=C1[C@H]2[C@H]3[C@H](O)[C@H](O)C/C(=N/OC[C@@H](O)COCc4ccco4)[C@@H]3CC[C@@H]2C(=O)N1C[C@@H]1CCCO1,39.3% [at 11.4 µM] (inactive),–
O=C(Nc1ccc(-c2cn3ccccc3n2)cc1)c1cc(Br)ccc1O,-1.72% [at 11.4 µM] (inactive),–
COc1cccc(-c2nc(NCc3cccnc3)c3ccccc3n2)c1,-29.9% [at 2.29 µM] (inactive),–
COc1cccc([C@@H]2Oc3ccc(OC)cc3C(=O)[C@H]2O)c1,-9.12% [at 11.4 µM] (inactive),–
COC(=O)[C@@]1(Cc2ccccc2)[C@H]2c3cc(C(=O)N4CCCC4)n(Cc4ccccn4)c3C[C@H]2CN1C(=O)c1ccccc1,–,0.2 µM (active)
COc1ccc(-c2nc(CSCC(=O)NCC3CCCO3)c(C)o2)cc1OC (centres undefined),-29.9% (inactive),–
Cc1ccccc1-n1nc2c(c1NC(=O)c1c(-c3ccccc3Cl)noc1C)CSC2,–,1.41 µM (active)
C/C(CCN1CCc2nc(-c3ccccc3)c(-c3ccccc3)cc2C1)=N\O[C@@H](C)c1cn([C@@H]2COC[C@@H]2O)nn1,-10.5% [at 11.4 µM] (inactive),–
COc1cc(-c2nnc(COC(=O)c3c4c(nc5ccccc35)CCCC4)o2)cc(OC)c1OC,–,2 µM (active)
O=C(Nc1cccc(F)c1)N1CC2(CCN(C(=O)c3csnn3)CC2)C1,4.96% (inactive),–
CC(C)CN1CCCC2(CCN(C(=O)c3csnn3)CC2)C1,-12.6% (inactive),–
NC(N)=N/N=C\c1ccc(O)c(C(=O)O)c1,2.83% [at 11.4 µM] (inactive),–
Nc1c(OCC(=O)O)ccc2cc(S(=O)(=O)O)ccc12,-7.12% [at 11.4 µM] (inactive),–
CC(=O)OC[C@H]1O[C@@H](O/N=C\[C@@H](C)[C@H](OCc2ccccc2)C(C)C)[C@H](OC(C)=O)[C@@H](OC(C)=O)[C@H]1OC(C)=O,1.31% [at 11.4 µM] (inactive),–
Fc1ccc2nc(Nc3nc4c(s3)CCCC4)sc2c1,–,14.1 µM (active)
CN(C)S(=O)(=O)c1ccc(NC(=O)COC(=O)c2ccccn2)cc1,–,10 µM (active)
Cc1[nH]n2c(=O)c(C#N)c(-c3ccccc3)nc2c1-c1ccccc1,–,11.2 µM (active)
COc1ccc(CCN(C)CCC(=O)Nc2c(C)cc(C)cc2C)cc1OC,-24.7% (inactive),–
Cc1ccc(S(=O)(=O)/C=C\C#N)cc1,–,12.6 µM (active)
Cc1noc(C)c1-c1nc(Nc2ccncc2)c2ccccc2n1,-10.8% [at 2.29 µM] (inactive),–
CN(Cc1ccco1)c1ncncc1-c1ccccc1C(F)(F)F,-7.74% [at 2.29 µM] (inactive),–
CN(C)c1ncc2nc(-c3ccc(F)cc3)c(=O)n(CCc3ccccc3)c2n1,-21.6% (inactive),–

SMILES,"activity, negative = inhibition",AC50
COCCNc1ncnc2ccc(-c3c(C)noc3C)cc12,7.8% [at 2.29 µM] (inactive),–
C[n+]1cn(CC(O)COCc2ccccc2)c2ccccc21 (centres undefined),-6.25% (inactive),–
Fc1ccc(Nc2ccnc(-c3ccoc3)n2)cc1,9.66% [at 2.29 µM] (inactive),–
COCCn1c(=O)c(CCc2ccccc2)nc2cnc(Oc3ccc(OC)cc3)nc21,–,10 µM (active)
Cc1ncn(-c2ccccc2O)c1C,9.91% [at 11.4 µM] (inactive),–
CCSc1nnc(NC(=O)C(C(F)(F)F)C(F)(F)F)s1,–,7.94 µM (active)
CCOC(=O)CCc1c(C)nc2ncnn2c1C,-3.02% (inactive),–
N#Cc1cccc(-c2nc(NCc3ccccc3)c3ccccc3n2)c1,-29.7% [at 2.29 µM] (inactive),–
COc1ccc2[nH]cc(CCNc3cc(-c4cccnc4)ncn3)c2c1,-3.3% [at 2.29 µM] (inactive),–
COc1ccc2c(c1)CCC1C2CC[C@]2(C)[C@H](NCCCCCCN3C(=O)C=CC3=O)CC[C@@H]12 (some centres undefined),11.1% (inactive),–
C/C(CC(=O)NC1CCCC1)=N\NC(=O)Cc1cccs1,-10.1% (inactive),–
CCNc1ncc2nc(-c3cccc(C#N)c3)c(=O)n(CCC#N)c2n1,-9.32% (inactive),–
COC(Cn1c(C)c(C(C)=O)c(C(C)=O)c1C)OC,26.1% (inactive),–
O=C(Nc1ccc(Cl)cc1)OCCn1nnnc1C(c1ccccc1Cl)N1CCOCC1 (centres undefined),–,4.47 µM (active)
CCN1C(=O)CC(N2CCN(CC(=O)NC(C)C)CC2)C1=O (centres undefined),28.9% (inactive),–
O=C1CSC2(CCN(CCCN3c4ccccc4Sc4ccc(Cl)cc43)CC2)N1,4.61% [at 11.4 µM] (inactive),–
CC1CCN(c2ccc(S(=O)(=O)Nc3cc(C(=O)O)cc(C(=O)O)c3)cc2[N+](=O)[O-])CC1,–,14.1 µM (active)
CC(=O)OC[C@@H]1O[C@H](CCON=C(C)C)C=C[C@@H]1OC(C)=O,3.94% [at 11.4 µM] (inactive),–
Cc1noc(C)c1C(=O)N1CCC2(CCN(C(=O)Nc3ccccc3)CC2)CC1,8.06% (inactive),–
Cc1ccccc1-c1cc(N(C)Cc2ccco2)ncn1,-5.66% [at 2.29 µM] (inactive),–
CCOC(=O)c1c(-c2ccccc2)nc2c(C)cccn12,–,11.2 µM (active)
COc1ccc(NC(=O)N2CC[C@@]3(CCCN(C(C)=O)C3)C2)cc1,18.2% (inactive),–
